The record followed here is PubChem BioAssay AID1345085 (National Center for Advancing Translational Sciences (NCATS), 2018).

Records with an inconclusive call do not appear. A number with no mark means an inactive call. The source made the active and inactive calls. The call rests on the fitted dose curve; in most records, active means well fitted cell-killing curve with a large enough effect; inconclusive means small, poorly fitted or top-dose-only effect, or effect the other way; inactive means no such curve, though single readings can be large or run the other way.
On the % scale 0 is the no-effect control and ±100 the full control effect; potency means the concentration at half of the fitted maximal effect.

In the assay the test system is Es-2. In words: Confirmatory qHTS for gynecologic anti-cancer compounds from libraries of approved drugs and bioactive compounds. Further: nearly all actives have a fitted effect of over 55% in size. As to conditions: gynecologic cancer cell panel viability, ATPlite luminescence, 48 h; series mostly up to 57.6 µM; activity change, negative = viability loss: at the top concentration. In a few lines: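 IC50 values derive from an ATPlite ATP-content luminescence assay following 48 h treatment at 37 C. Each compound ran as an 11-concentration, threefold series (57.5 uM to 0.977 nM); HEK 293T served as control line for selectivity index.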
(In general: Quantitative high-throughput screening tests each substance at several concentrations.)
With `CNC1CCC(N(Cc2cccc(-c3ccncc3)c2)C(=O)c2sc3ccccc3c2Cl)CC1` (configuration not stated), the Potency was 24.3 µM (active). With `NC1(c2ccc(-c3nc4ccn5c(=O)[nH]nc5c4cc3-c3ccccc3)cc2)CCC1`, the “activity change, negative = viability loss” value is -4.22%. Take `C[C@]12CCC(=O)C=C1[C@@H]1C[C@@H]1[C@H]1[C@@H]3[C@@H]4C[C@@H]4[C@@]4(CCC(=O)O4)[C@@]3(C)CC[C@@H]12`: the “activity change, negative = viability loss” value was -1.03%. Turning to `CCC1C(=O)N(C)c2cnc(Nc3ccc(C(=O)NC4CCC(N5CCN(CC6CC6)CC5)CC4)cc3OC)nc2N1C(C)C` (configuration not stated), the Potency was 1.22 µM (active). On the same count and under the same terms, for `CCN(CC)CCOc1ccc(/C(=C(\Cl)c2ccccc2)c2ccccc2)cc1` the value was 398 µM (active). On the same count and under the same terms, for `FC(F)(F)c1ccc(/C=C/c2nc(COc3ccc(CCCCn4ccnn4)cc3)co2)cc1` the value was 24.3 µM (active). On to `CN(C[C@@H]1COCCO1)S(=O)(=O)Nc1ccc2ccc3ncc(-c4cnn(C)c4)cc3c(=O)c2c1`, for which the “activity change, negative = viability loss” value is 13.7%.

For the compound `Cc1cc(SCc2sc(-c3ccc(C(F)(F)F)cc3)nc2C)ccc1OCC(=O)O`, the “activity change, negative = viability loss” value was -3.41%. Same read-out and setting: for `CNc1nc(Nc2ccc(C(=O)N3CCOCC3)cc2OC)ncc1Cl` the value was -4.5%; for `NCCOc1cc(C(=O)Nc2cc(OCCN)c3ccccc3n2)nc(C(=O)Nc2cc(OCCN)c3ccccc3n2)c1`, 4.63%. Same read-out and setting: with `Cc1cc(Nc2nc(N[C@@H](C)c3ncc(F)cn3)ncc2Cl)n[nH]1` the figure was -7.91%.

With `CCC1C(=O)N(C)c2cnc(Nc3ccc(C(=O)NC4CCN(C)CC4)cc3OC)nc2N1C1CCCC1` (configuration not stated), the Potency was 0.0611 µM (active).
